Screens: PubChem BioAssay, National Center for Advancing Translational Sciences (NCATS)
Most compounds without a hit are left out; they make up all but 7.5% or so of the library.
Rab9 promoter act: qHTS Assay for Rab9 Promoter Activators | Huh7 Rab9 promoter-luciferase reporter, luminescence, 24 h | Potency, µM (highest dose often 9.22 µM), hits mostly activators | 320,000 tested, 2.8% active | AID 485297, 2010; further: nearly all actives have a fitted effect of over 60% in size
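Steps: seed 1500 Huh7 Rab9-luc cells per well, rest 2 h at 37 °C; add compound in DMSO; incubate 24 h; add luciferase reagent, 10 min ambient; read luminescence.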
SMN2 splice up: qHTS Assay for Enhancers of SMN2 Splice Variant Expression; 210,000 tested, 2.8% active; HEK293 SMN2-luciferase splicing reporter, luminescence, 30-36 h; AID 1458, 2008; Potency, µM (titrated, usually from 46.1 µM), hits mostly activators; further: nearly all actives have a fitted effect of over 55% in size
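HEK293 cells carry an SMN2 […]–luciferase reporter in which exon 7 inclusion puts luciferase in frame. Cells were plated 10-12 h before compound addition, then incubated 30-36 h at 37C. ONE-Glo luminescence was read; sodium butyrate at 4.5 mM final served as control.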
NPC1 promoter act: qHTS Assay for NPC1 Promoter Activators; Huh7 NPC1 promoter luciferase reporter, 24 h; Potency, µM (series often up to 9.22 µM), actives largely listed as activators; 320,000 tested, 2.4% active; AID 485313, 2010; further: nearly all actives have a fitted effect of over 60% in size
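Cells: Huh7 expressing luciferase under the NPC1 promoter, 1500/well. Seeded 2 h, compound added, incubated 24 h at 37 °C. Luciferase reagent, 10 min ambient, then luminescence.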
Luc counter: Counterscreen for Luciferase (Kinase-Glo TM) Inhibition; Luciferin 4-monooxygenase (Photuris pensylvanica), Q27757; Kinase-Glo luciferase, ATP luminescence, 8 min; Potency, µM (series often up to 38.3 µM), actives largely listed as inhibitors; 200,000 tested, 0.28% active; further: nearly all actives have a fitted effect of over 60% in size
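Substrate mix (final 50 mM imidazole pH 7.2, 50 mM KCl, 7 mM MgCl2, 10 uM ATP, 0.01% Tween 20, 0.05% BSA) plus pin-tool compound, then Kinase-Glo detection mix; 8 min ambient, luminescence read.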
FLuc counter: qHTS profiling assay for firefly luciferase inhibitor/activator using purifed enzyme and Km concentrations of substrates (counterscreen for miR-21 project); 360,000 tested, 6.9% active; AID 588342, 2011; Potency, µM (series often up to 57.5 µM), usual class: inhibitors; Luciferin 4-monooxygenase (Photinus pyralis), P08659; purified FLuc, Km substrates, luminescence inhibition; further: nearly all actives have a fitted effect of over 55% in size
Target sequence (P08659 whole entry, looked up): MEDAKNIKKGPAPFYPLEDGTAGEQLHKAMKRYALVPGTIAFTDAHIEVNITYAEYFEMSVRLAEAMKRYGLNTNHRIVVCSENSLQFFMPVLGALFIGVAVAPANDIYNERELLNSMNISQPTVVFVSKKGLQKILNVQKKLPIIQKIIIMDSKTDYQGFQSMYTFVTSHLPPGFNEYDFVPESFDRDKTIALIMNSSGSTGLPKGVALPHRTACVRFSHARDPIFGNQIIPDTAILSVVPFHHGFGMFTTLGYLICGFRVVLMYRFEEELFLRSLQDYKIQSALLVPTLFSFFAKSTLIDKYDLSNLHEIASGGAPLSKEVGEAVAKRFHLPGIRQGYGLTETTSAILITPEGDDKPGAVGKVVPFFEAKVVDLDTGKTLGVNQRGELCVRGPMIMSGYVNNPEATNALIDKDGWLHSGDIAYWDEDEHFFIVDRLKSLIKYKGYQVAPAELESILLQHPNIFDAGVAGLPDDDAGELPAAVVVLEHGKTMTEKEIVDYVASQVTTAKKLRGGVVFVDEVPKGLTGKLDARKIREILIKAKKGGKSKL
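Purified P. pyralis luciferase, 10 nM final, with Km-level 10 uM D-luciferin and 10 uM ATP in 50 mM Tris acetate pH 7.5, 10 mM Mg acetate, 0.01% Tween-20, 0.05% BSA; 6-point qHTS titration about 60 µM downward; luminescence read.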
ELG1 genotox: qHTS screen for small molecules that induce genotoxicity in human embryonic kidney (HEK293T) cells expressing luciferase-tagged ELG1 | HEK293T ELG1-luciferase reporter, luminescence, 16 h | Potency, µM (top dose mostly 46 µM), most hits filed as activators | 330,000 tested, 1.3% active | AID 504466, 2011; further: nearly all actives have a fitted effect of over 60% in size
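Step 1: seed 2,000 HEK293T ELG1-luciferase cells per well. Step 2: add compound or DMSO, incubate 16 hr at 37 °C. Step 3: ONE-Glo, 30 min at room temperature, read luminescence.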
Hits are given with their value; . = inactive; ? = inconclusive; / = no result given; [ ] = remark or other dose. The call rests on the fitted dose curve; in most records, active means well fitted curve in the direction sought with a large enough effect; inconclusive means small, poorly fitted or top-dose-only effect, or another doubt; inactive means no such curve, though single readings can be large; an effect the other way counts as inactive or inconclusive.

SMILES	Rab9 promoter act	SMN2 splice up	NPC1 promoter act	Luc counter	FLuc counter	ELG1 genotox
CC(C)OC(=O)c1cc2c(OC[C@@H](O)CNC(C)(C)C)cccc2[nH]1	/	/	/	.	/	/
COC(=O)c1sc(-c2ccc(C(C)(C)C)cc2)cc1NC(=O)c1ccccc1C(=O)O	.	/	.	/	11µM	.
Cc1csc(SCC(=O)Nc2ccc3c(c2)OCCO3)n1	?	?	.	.	21.3µM	?
CCCC(=O)Nc1ccc(C#Cc2ccccc2)cc1	2.8µM	?	1.6µM	.	4.8µM	?
CCCCn1c(=O)c2oc3ccccc3c2n(Cc2ccc(C)cc2)c1=O	/	/	/	/	.	/
COc1ccc(NC(=O)CSc2ccc3nnc(CCNC(=O)c4ccccc4)n3n2)cc1OC	.	/	.	/	.	.
COCCNC(=O)CCc1c(C)n(C)c2cc(-c3cc(OC)c(OC)c(OC)c3)nn2c1=O	/	/	/	/	.	/
Cc1ccc(NC(=O)c2ccc(Br)o2)cc1S(=O)(=O)N(C)C	?	?	?	.	13µM	.
CCN(CC)S(=O)(=O)c1cc(C(=O)OCC(=O)Nc2ccc(-c3nc4ccc(C)cc4s3)cc2)ccc1F	0.316µM	1.58µM	0.398µM	.	5.36µM	10.3µM
COc1ccc2cc(C(=O)N/N=C/c3sc4ccccc4c3O)ccc2c1	.	.	.	.	13µM	?
Cc1cc(NC(=O)CCN2C(=O)/C(=C/c3ccccc3Cl)SC2=S)no1	.	.	.	.	.	.
COc1ccccc1C(=O)Nc1nnc(S(=O)(=O)N2CCCCC2)s1	.	/	.	/	.	.
Cc1nn2c(C)c(C(=O)NCc3ccco3)cnc2c1-c1ccccc1	/	/	/	/	.	/
Cn1c(O)c(N=NC(=O)c2ccccc2O)c2ccccc21	?	/	3.5µM	.	3µM	7.3µM
Cc1cccc(N2CCN(C(=O)CCCOc3ccccc3)CC2)c1C	2.5µM	16µM	3.2µM	.	7.6µM	2.6µM
O=C(N/N=C\c1ccc(F)cc1)c1csnn1	.	.	.	.	24µM	?
Cc1ccc(NC(=O)Cn2c(=O)n(CCC(=O)NCc3ccccc3Cl)c(=O)c3ccccc32)c(C)c1	/	.	/	/	.	/
CCCCOC(=O)Nc1cccc(C(=O)OCC)c1	0.32µM	?	0.22µM	.	?	?
O=C(Nc1nsc(-c2ccccc2)n1)c1ccc(F)cc1	2.2µM	?	3.5µM	.	9.5µM	?
Cc1ccc(OCc2nc(-c3ccccc3)no2)c(C)c1	2.2µM	10µM	2.2µM	.	3µM	3.2µM
COc1ccc(Cc2nnc(N/N=C/c3ccc(O)cc3)[nH]c2=O)cc1OC	.	.	.	.	.	.
Cc1ccc2nc(-c3ccc(NC(=O)COc4ccc(Br)cc4Br)cc3)sc2c1	/	2.8µM	/	/	2.1µM	/
CCCCOc1cccc(C(=O)N(Cc2sccc2C)C2CCS(=O)(=O)C2)c1 (configuration not stated)	/	.	/	/	.	/
CCOc1ccc(NC(=O)CCc2c(C)nn(-c3ccc(N4CCCCC4)nn3)c2C)cc1	2.8µM	/	?	/	2.7µM	?
Cc1ccc(-c2cc(=O)c3cc(Cl)ccc3[nH]2)cc1	4µM	/	?	.	0.54µM	?
SMILES	Rab9 promoter act	SMN2 splice up	NPC1 promoter act	Luc counter	FLuc counter	ELG1 genotox
Cc1ccc(/C=C2\SC(=S)N(CCCC(=O)N3CCOCC3)C2=O)cc1	.	/	.	/	21.3µM	.
O=S(=O)(c1ccccc1)N1CCC2(CCCN(Cc3ccccc3)C2)CC1	/	.	/	.	/	/
COc1ccc(NC(=O)CSc2nnc(N)s2)cc1	.	.	.	.	.	.
Cc1ccc(C(=O)Nc2ccccc2Cl)cc1	1.58µM	/	3.16µM	/	6.75µM	?
COc1ccc(N(Cc2cccs2)C(=O)COc2cc(C)c(Cl)c(C)c2)cc1	/	/	/	/	.	/
COc1ccc(OCC(=O)Nc2ccc3c(c2)nc(CCNC(C)=O)n3C)cc1	.	/	.	/	.	.
CC(=O)NCCc1nc2cc(NC(=O)c3ccc(Cl)cc3)ccc2n1C	1.1µM	/	0.71µM	/	8.5µM	5.8µM
Cc1ccc2ncccc2c1	.	.	.	/	.	.
O=C(Nc1nccs1)c1ccc(COc2ccc(F)cc2)o1	?	.	?	.	15.1µM	.
CC(C)c1ccc(-c2nnn(CCC(=O)O)n2)cc1	.	.	.	.	9.5µM	.
COc1cccc(NC(=O)Nc2ccc3nsnc3c2)c1	2.8µM	13µM	?	.	7.6µM	.
COc1ccc(C(O)c2nc3ccccc3n2C(C)C)cc1 (configuration not stated)	.	/	.	/	.	.
Clc1nssc1=Nc1ccccc1	.	.	.	.	21µM	.
O=C(O)CCC(=O)c1ccc2ccc3cccc4ccc1c2c34	.	.[9.22 µM]	.	.[7.66 µM]	21.3µM	.
CCc1ccccc1NC(=O)C(NS(=O)(=O)c1ccc2c(c1)CCC(=O)N2)c1ccccc1 (configuration not stated)	/	.	/	/	.	/
C/C(=N/OC(=O)CC(C)C)c1cc(-c2ccc(Cl)cc2)no1	2.8µM	18µM	?	.	?	?
Clc1ccc(-n2ncc3c(NCc4cccs4)ncnc32)cc1	.	.	.	.	.	.
COc1ccc(-c2cc(C(=O)O)n(Cc3ccccc3)n2)cc1	/	.	/	/	?	/
CC1=C(C(=O)Nc2ccc(C)cc2C)C(CC(C)C)n2nc(SCc3ccccc3C)nc2N1 (configuration not stated)	/	.	/	/	.	/
Cc1ccc2oc(C(=O)Nc3ccc(S(=O)(=O)Nc4onc(C)c4C)cc3)c(C)c2c1	?	/	.	/	7.6µM	?
COc1ccc(-c2csc(C)n2)cc1	.	.	.	.	19µM	.
CCN(CC)c1ccc(NC(=O)Nc2cccc(C(C)=O)c2)cc1	/	.	/	.	1.7µM	/
O=C(Nc1ccccc1)C1=C[C@@H](C2CCCCC2)C[C@@H](OCCCCO)O1	?	/	.	/	12µM	?
CCCc1cc(=O)[nH]c(SCC(=O)Nc2cc(S(=O)(=O)N3CCCCC3)ccc2C)n1	.	/	.	/	.	.
O=C(NC(=S)N1CCCc2ccccc21)c1ccc(Cl)cc1	.	?	.	.	6.7µM	.
SMILES	Rab9 promoter act	SMN2 splice up	NPC1 promoter act	Luc counter	FLuc counter	ELG1 genotox
FC(F)(F)c1ccc(-c2nnc(-c3ccccn3)c(-c3ccccn3)n2)nc1	.	/	.	/	.	.
COc1ccc(N2Cc3ccccc3C2)cc1Cl	?	?	.	.	?	21µM
CCOc1ccc(C2C(C(N)=O)=C(C)Nc3nc(-c4cccc(Cl)c4)nn32)cc1OC (configuration not stated)	/	.	/	/	.	/
COc1ccc(N=C2C(=Nc3ccc(OC)cc3)N(c3ccc(N(C)C)cc3)C(=S)N2c2ccc(OC)cc2)cc1	.	.	.	.	.	.
CCSc1nc(N)nc(-c2cccs2)c1C#N	.	?	.	.	?	21µM
CCc1ccc2oc(-c3cc(N)ccc3O)nc2c1	4.47µM	25.1µM	3.16µM	.	0.338µM	.
